Rows were chosen to be rich in hits. Some 0.79% of all compounds tested hit in one or more screens of this group.
AI-2 QS modul = Vibrio harveyi AI-2 quorum sensing modulators, primary screen, JMH597 strain, luminescence/OD600 ratio; 300,000 compounds, 0.4% hits; Vibrio harveyi JMH597 AI-2 luminescence/OD600 ratio, 9 h; stronger effect = lower value; strain lacks LuxN and CqsS sensors; 0 = neutral-control median; activity change, % at 7.5 µM; AID 2094, 2009; in the data active = activity change below about -75%, passing the limit was not always enough;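 also: luminescence divided by OD600 gain over 9 h not by final OD600 alone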
Tat transport = E. coli Tat export inhibitors, primary screen, MC4100, TorA-mCherry reporter, fluorescence, single point | inhibition, % at 10 µM | 340,000 compounds, 0.036% hits;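 active = mean replicate inhibition at least 50% and at least half of replicates individually reaching 50%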;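 also: exported cargo escapes ClpAP degradation while cytoplasmic cargo is degraded and loses fluorescence; 0% = median of neutral control wells and 100% = median of NaSCN control wells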
AddAB inh = growth inhibition of E. coli expressing H. pylori AddAB, primary screen, AddAB inhibitor project, absorbance; inhibition, % at 11.9 µM; 330,000 compounds, 0.29% hits; in the data active = inhibition above about 12%;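 also: 0% = vehicle wells of infected cells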
E coli growth-1 = E. coli growth inhibition, primary screen, OD600 | OD600 absorbance (concentration not given with the values) | 330,000 compounds, 0.21% hits | Escherichia coli growth, 23 h; stronger effect = lower value;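 active = OD600 absorbance below the run mean of sample wells minus 3.6 SD, in any replicate, cut at about 0.56 in these data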
phage Ecoli inh = growth loss of phage-infected E. coli, primary screen, RecBCD inhibitor project, absorbance, with phage, HTS; 360,000 compounds, 0.26% hits; inhibition, % at 11.9 µM; in the data active = inhibition above about 11%
E coli growth-2 = E. coli V3065 growth inhibition, primary screen, counter-screen for AddAB inhibitor project, absorbance, OD600 | 18 h | inhibition, % at 11.9 µM | 330,000 compounds, 0.27% hits;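 active = inhibition above the campaign's mean inhibition across all tested compounds plus 3 SD, cut at about 9.9% in these data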;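 also: uninfected addAB+ strain grown without phage in ampicillin broth; 0% = DMSO wells and 100% = ciprofloxacin 0.95 µg/ml wells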
AddAB confirm = growth loss of phage-infected E. coli expressing H. pylori AddAB, confirmation, AddAB inhibitor project, absorbance, E. coli V3065, T4 phage, triplicate | shares compounds with AddAB inh | OD; T4 phage with gene 2 nonsense mutations | inhibition, % at 11.9 µM | 880 compounds, 64% hits | AID 488942, 2010;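 active = mean inhibition above a set limit taken from the earlier primary screen, cut at about 13% in these data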;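 also: higher means less bacterial growth since AddAB block lets phage replicate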
RecBCD counter = growth loss of RecBCD+ E. coli with mutant T4 phage, counter-screen for AddAB inhibitor project, absorbance, V66 E. coli | 880 compounds, 73% hits | shares compounds with AddAB inh | inhibition, % at 11.9 µM | OD growth;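 active = mean inhibition above the mean of solvent-only control wells plus 3 SD, cut at about 4% in these data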;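 also: optical density read after an 18 h incubation at 37 °C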
bact viab count = bacterial viability inhibition counter-screen, confirmation, counter-screen for AddAB inhibitor project, absorbance; 880 compounds, 35% hits; shares compounds with AddAB inh; AID 488956, 2010; inhibition, % at 11.9 µM; absorbance (AddAB counterscreen); in the data active = inhibition above about 25%
RecBCD conf = growth loss of phage-infected RecBCD+ E. coli, confirmation, RecBCD inhibitor project, absorbance, E. coli V66, T4 gene 2 phage | shares compounds with phage Ecoli inh | E. coli V66 + T4 2- phage, growth OD | inhibition, % at 11.9 µM | 890 compounds, 45% hits;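 active = mean inhibition over triplicates exceeding the hit threshold derived in the original primary screen, cut at about 11% in these data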
Ecoli viability = E. coli viability inhibition, counter-screen for RecBCD inhibitor project, absorbance, high throughput; absorbance (OD) growth; inhibition, % at 11.9 µM; 890 compounds, 29% hits; shares compounds with phage Ecoli inh; in the data active = inhibition above about 20%;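 also: E. coli strain V66 grown with compound alone and no phage infection; 0% = bacteria with DMSO vehicle only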
AddAB phage OD = growth loss of phage-infected AddAB-carrying E. coli, confirmation, counter-screen for RecBCD inhibitor project, absorbance, E. coli V3065, T4 phage; shares compounds with phage Ecoli inh; E. coli expressing H. pylori AddAB + T4 phage, OD growth; gene 2 mutant T4, recBCD-deleted host; inhibition, % at 11.9 µM; 890 compounds, 45% hits;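 active = mean inhibition above the solvent-only control wells' mean plus 3 SD, cut at about 22% in these data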;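 also: higher means less bacterial growth from phage killing when AddAB is blocked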
* hit, by the source's call; x = not tested or not shown.

SMILES	AI-2 QS modul	Tat transport	AddAB inh	E coli growth-1	phage Ecoli inh	E coli growth-2	AddAB confirm	RecBCD counter	bact viab count	RecBCD conf	Ecoli viability	AddAB phage OD
CCOC(=O)C1=C(C)NC(=O)NC1c1ccc([N+](=O)[O-])o1 (configuration not stated)	-12	1	-2	0.69	1	-2	x	x	x	x	x	x
CCC(C)C(C(=O)N1CCNCC1)n1cc(CCCN=C(N)N)nn1 (configuration not stated)	x	x	x	0.7	x	x	x	x	x	x	x	x
COc1ccc(/C=N/NC(=O)c2nc(-c3ccccc3)n(-c3ccccc3)n2)c(O)c1	15	-6	21*	x	22*	19*	11	19*	9	11*	14	20
CCCCCCC=NNc1nnc(Cc2ccccc2)c(=O)[nH]1	x	x	x	0.7	x	x	x	x	x	x	x	x
COc1cc(-c2nnc(SCc3cc(=O)oc4cc(O)c(O)cc34)o2)cc(OC)c1OC	-11	-3	18*	0.63	16*	18*	18*	16*	18	7	8	8
CCN1CCN(c2ccc(NC(=O)c3ccc([N+](=O)[O-])o3)cc2Cl)CC1	62	7	x	0.54	21*	x	x	x	x	16*	18	102*
O=C(C1=CC(c2ccccc2)CC(OCc2ccc(CO)cc2)O1)N1CCN(Cc2ccc3c(c2)OCO3)CC1 (configuration not stated)	x	x	x	0.68	x	x	x	x	x	x	x	x
Cc1nc2ccc(C(=O)N/N=C/c3cc([N+](=O)[O-])ccc3O)cc2[nH]1	44	-2	19*	x	17*	17*	8	14*	12	4	9	12
Clc1ccc(OCc2nc(-c3ccncc3)no2)c(Cl)c1	10	-5	2	0.68	4	1	x	x	x	x	x	x
CCCCNC1=CC(=O)C(=O)c2ccccc21	14	-29	29*	0.42*	21*	25*	32*	9.9*	19	13*	15	22*
CC(C)COc1ccc(Cc2cnc(N)nc2N)cc1	14	-5	12*	0.24*	16*	7	-1	9.2*	3	7	5	11
CCC(=O)NC(c1ccc(OC)cc1)c1cc(Cl)c2cccnc2c1O (configuration not stated)	64	0	26*	0.65	21*	23*	21*	23*	18	13*	17	21*
CC(C)CC(N)c1cn(C(Cc2cc3ccccc3[nH]2)C(=O)N2CCNCC2)nn1 (configuration not stated)	x	x	x	0.7	x	x	x	x	x	x	x	x
CCN(CC)c1ccc(C(=O)NN=C(C)c2ccc(O)cc2)cc1	x	x	x	0.7	x	x	x	x	x	x	x	x
CN(C)C(=O)/C(=C\c1ccc(-c2cccc([N+](=O)[O-])c2)o1)NC(=O)c1ccccc1	7	0	1	0.67	3	2	x	x	x	x	x	x
C(=NN1CCN(Cc2cccc3ccccc23)CC1)c1cccnc1	x	x	x	0.64	x	x	x	x	x	x	x	x
Cc1ccc(C=NNc2nc3ccccc3s2)o1	x	x	x	0.68	x	x	x	x	x	x	x	x
Cc1onc(-c2c(Cl)cccc2Cl)c1C(=O)N/N=C(\N)COc1ccc(Cl)cc1	11	6	14*	x	18*	16*	17*	19*	18	8	10	32*
COc1ccc(S(=O)(=O)Nc2ccc3cn[nH]c3c2)cc1C	9	-2	1	0.68	2	-2	x	x	x	x	x	x
Cc1ccc(NS(=O)(=O)c2cccc(C(=O)NN=Cc3ccc4c(c3)OCCO4)c2)c(C)c1	x	x	x	0.71	x	x	x	x	x	x	x	x
CCC(=O)NC(c1ccco1)c1cc(Cl)c2cccnc2c1O (configuration not stated)	53	4	16*	0.71	13*	15*	5	11*	1	2	4	18
CCn1cc(C(=O)N[C@H](C(=O)O)C(C)C)c(=O)c2cc3c(cc21)OCO3	4	1	59*	0.069*	12*	55*	101*	10*	78*	5	4	52*
COc1ccccc1NC(=O)NNC(=O)c1cc2ccccc2cc1O	16	18	15*	0.62	12*	12*	14*	14*	14	8	9	14
O=C(NN=Cc1ccc(Cl)cc1)Nc1ccccc1	x	x	x	0.71	x	x	x	x	x	x	x	x
COc1ccc(/C=N/Nc2cc(C)nc3ccccc23)cc1	12	-7	-2	x	-2	-1	x	x	x	x	x	x
O=C(NOCc1ccccc1)OCc1ccccc1	x	1	x	0.68	3	x	x	x	x	x	x	x
Cc1ccc(C(C)C)c(OCc2ccc(C(=O)N/N=C/c3ccc(O)cc3O)cc2)c1	19	-7	13*	x	27*	15*	15*	18*	20	14*	17	24*
O=C1CCCCC1Nc1ccc([N+](=O)[O-])cc1 (configuration not stated)	x	-4	x	x	3	x	x	x	x	x	x	x
COc1ccc(/C=C2\SC(=O)N(CC(=O)NNC(=O)c3ccccc3O)C2=O)cc1	44	0	17*	0.71	15*	10*	11	10*	10	2	3	1
Brc1ccc(CSc2nnc(-c3ccco3)o2)cc1	-60	13	2	0.65	2	-1	x	x	x	x	x	x

High-throughput results: PubChem, several laboratories
